# Experimental data from PubChem BioAssay AID1671188 (National Center for Advancing Translational Sciences (NCATS), 2021).
# Hit rate of the full screen: of about 100,000 compounds, about 250 (0.25%) were called active. Where a call stands in place of a potency, no number is given. Roughly 7% stayed inconclusive and do not appear here. The sample holds actives, similar compounds and a random draw of the others, so the mix is not that of the screen. Calls follow the shape of the dose curve; as a rule, active = well fitted inhibition curve with a large enough effect; inconclusive = small, poorly fitted or top-dose-only effect; inactive = flat fitted curve, though single readings scatter.
# Target: Alanine aminotransferase 2 (Homo sapiens) (UniProt Q8TD30)
# Sequence (Q8TD30 whole entry, looked up): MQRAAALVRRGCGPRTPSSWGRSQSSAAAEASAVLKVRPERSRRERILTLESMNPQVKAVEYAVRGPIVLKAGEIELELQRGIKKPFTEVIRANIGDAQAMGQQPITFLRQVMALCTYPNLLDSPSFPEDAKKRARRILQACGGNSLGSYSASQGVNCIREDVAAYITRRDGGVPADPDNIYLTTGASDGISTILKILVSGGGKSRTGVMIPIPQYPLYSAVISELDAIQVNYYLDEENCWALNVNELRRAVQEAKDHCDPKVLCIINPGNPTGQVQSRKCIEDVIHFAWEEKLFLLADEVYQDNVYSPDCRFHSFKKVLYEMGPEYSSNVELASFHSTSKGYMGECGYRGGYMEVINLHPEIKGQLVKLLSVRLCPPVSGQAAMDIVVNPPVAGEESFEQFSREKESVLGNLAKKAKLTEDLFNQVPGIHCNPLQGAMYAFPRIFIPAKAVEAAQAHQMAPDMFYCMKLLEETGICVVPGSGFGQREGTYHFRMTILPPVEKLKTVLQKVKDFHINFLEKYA
# Experiment: Primary qHTS assay for inhibitors of Glutamate pyruvate transaminase 2 (GPT2); also: nearly all actives have a fitted effect of over 60% in size
# Conditions: Recombinant GPT2, coupled pyruvate oxidase/HRP Amplex Red fluorescence; series mostly up to 57.7 µM
# Procedure: Assay Provider: Zhenghe John Wang Ph.D.
# Case Western Reserve University, Cleveland OH
# Glutamate pyruvate transaminase 2 (GPT2) catalyzes the reversible transamination of glutamate and pyruvate to provide a-ketoglutarate and alanine. We have optimized an assay for GPT2 enzymatic activity that couples pyruvate formation to detection of fluorescence using an established pyruvate oxidase/horseradish peroxidase / Amplex Red system.
# Screening conditions were 250uM a-KG, 2mM L-alanine, and 10ng/uL GPT2 in […] of solution; 10uL of Amplex reaction mix (outlined below) were added so that final concentrations of Amplex reagents in 50uL were 0.2mM ThPP, 0.2U/mL PO and HRP, and 50uM Amplex.
# NOTE: The volume of GPT2 in the system depends on the activity of it. The activity is different every batch. You need to test the activity before the assay. For full plate assay with automation, plate 20uL of GPT2 buffer to pin into, then add 10uL of GPT2 dilution followed immediately by 10uL of substrate dilution. 2 Columns of the plate were devoted to GPT2 buffer ([…] PH7.5, 0.0001% Tween) + 50uM AOA (known GPT2 inhibitor) to serve as a positive control. Complete the assay as normal. Amplex-red buffer: […] PH7.5, 1 mM EDTA, 1 mM MgCl2.
# 1. Combine a-KG and L-alanine at desired concentrations and incubate for at least 10 minutes at 37C. Stocks of L-alanine and a-KG are diluted in distilled water. However, the stocks were diluted in GPT2 buffer for the assay.
# 2. Prepare GPT2 dilution at the desired concentration in GPT2 buffer.
# 3. Plate 40uL of GPT2 dilution with 40uL of substrate dilution and let incubate for 30 minutes at room temperature.
# 4. Add 20uL of Amplex reaction mix prepared as follows: 1.5uL 200U/mL Horseradish Peroxidase, 200mM Thiamine Pyrophosphate, 200U/mL Pyruvate Oxidase; 7.5uL 10mM Amplex Red; 288uL Amplex Buffer.
# 5. Incubate for 30 minutes at room temperature in the dark, then image using AM_Amplex_Fluorescence on plate reader nearest the window.
# Potency is read from the fitted curve at half-maximal effect.
row,Compound,Potency
1,N#Cc1ccc(CN2CCC3(Cc4ccccc4NC3=O)C2)cc1 (stereo not given),inactive
2,COc1cccc(-c2cccc(C(=O)N3CCN(C(=O)Cc4ccc(F)cc4)CC3)c2)c1,inactive
3,O=C1NC2(CCN(Cc3ccc(F)cc3)C2)OCc2ccccc21 (stereo not given),inactive
4,CC[C@H]1CN(C(=O)NC(C)C)CC[C@H]1CC(=O)Nc1ccccc1,inactive
5,Cc1nc([C@H]2CCN(Cc3ccoc3)C[C@H]2NC(=O)C2CC2)n[nH]1,inactive
6,CC[C@@H]1Cc2cc(O)ccc2C2=C1c1ccc(O)cc1C[C@H]2CC,11.2 µM (active)
7,Cc1nn(C(=O)CCC(=O)N2CCC(CCOc3ccccc3)C2)c2ccccc12 (stereo not given),inactive
8,Cc1ccc(Nc2ccnc(N3CCC(C(=O)Nc4ccccc4F)CC3)n2)cc1,inactive
9,CC(C)c1ccc(CNC(=O)CN2CCCc3nc(C4CC4)ncc3C2=O)cc1,inactive
10,COCC(=O)N1CCC(N2C[C@H](OC)[C@@H]2c2ccncc2)CC1,inactive
11,Cc1ccc(C)c(CN2C(=O)NC3(CCCN(C(=O)c4ccc(C)c(F)c4)C3)C2=O)c1 (stereo not given),inactive
12,O=C(c1cccc(Cl)c1)N1CCC(C(=O)N2CCC(N3CCOCC3=O)CC2)CC1,inactive
13,CN(C)C(=O)NC1CCN(c2nc3ncccc3o2)CC1,inactive
14,Cc1cc(C)cc(C(=O)NC2CCN(c3cnn(C)c(=O)c3)CC2)c1,inactive
15,CCC(C)Oc1ccccc1CN1CCC(CO)(CN2CCCC2)CC1 (stereo not given),inactive
16,CCC(=O)Nc1cc(-c2ccccn2)nn1-c1ccccc1,inactive
17,CC(C)C(=O)NC1CCCc2c1[nH]c1c(Cl)cccc21 (stereo not given),inactive
18,COC(=O)CNC(=O)C1CN(c2ccccc2)C(=O)N1 (stereo not given),inactive
19,NC(=O)c1cccc(-c2ncc3c(n2)OCCN(CC2CC2)C3=O)c1,inactive
20,O=C(C1COc2ccccc2O1)N1CCc2c(nc3cc(-c4ccccc4)[nH]n3c2=O)C1 (stereo not given),inactive
21,Cc1ccc(S(=O)(=O)CCNC(=O)c2cc3n(n2)CCCNC3)cc1,inactive
22,CCC1=C(C(=O)OC)C(c2ccccc2)N2C(CC(=O)N3CCCC3)=CSC2=N1 (stereo not given),inactive
23,CCC1=C(C(=O)OC)C(c2cccc(OC)c2)N2C(CC(=O)N3CCOCC3)=CSC2=N1 (stereo not given),inactive

row,Compound,Potency
1,Cc1ccc(C(=O)N2CC(n3c(C)cnc3-c3ccccc3)C2)cn1,inactive
2,O=C1NCCCCCCN(C(=O)c2cccs2)[C@H]2C[C@H](c3nc(Cc4ccccc4)no3)C[C@@H]12,inactive
3,O[C@@H]1C[C@@H](c2nc(-c3cccnc3)no2)N(Cc2cccs2)C1,inactive
4,O=C(N1CCC(Cc2nc(-c3ccccc3)n[nH]2)C1)C1(c2ccccc2)CC1 (stereo not given),inactive
5,CC(=O)N[C@@H]1C=C(C(=O)N[C@H](CC(C)C)C(N)=O)C[C@@H](O)[C@@H]1O,inactive
6,COc1ccc(-c2nnc(C[C@@H]3C[C@@H](C(C)C)[C@H](CN4CCC(C(N)=O)CC4)C=C3C)o2)cc1,inactive
7,O=C(NCc1ccncc1)c1ccc(CN2C(=O)NC3(CCS(=O)(=O)CC3)C2=O)cc1,inactive
8,CN1CCN(C(=O)c2ccc3oc(-c4ccncc4Cl)nc3c2)CC1,inactive
9,COC1CN(c2ccc(C)cc2)C12CCN(C(=O)Cc1cccc(F)c1)CC2 (stereo not given),inactive
10,O=S(=O)(Cc1ccccc1)N1CC(c2nc(-c3ccncc3)no2)C1,inactive
11,Cc1ccccc1CN1CCc2ncc(C(=O)NCCOc3ccccc3)n2CC1,inactive
12,Cc1ccc2c(C)c(C(=O)N3CCCC3c3nc(C(C)C)no3)oc2c1C (stereo not given),inactive
13,CN(C)C(=O)c1ccc2oc(-c3ccnc(Cl)c3)nc2c1,inactive
14,COc1cccc(CN(C)C2CCc3nn(C)c(=O)n3CC2)n1 (stereo not given),inactive
15,COc1ccccc1-c1ccc2c(C(=O)NCCc3ccc(Cl)cc3)nn(C)c2n1,inactive
16,COc1ccccc1OC(C)(C)C(=O)N1CC(C)(C)[C@@](C)(O)C1,inactive
17,CC(C)(O)CCc1ccc(C(=O)N2CCOc3ccc(Cl)cc3C2)cc1,inactive
18,COCc1cc(=O)n(CC(=O)Nc2cc(C)cc(C)c2)c(N2CCOCC2)n1,inactive
19,CCCNC(=O)N1CCCCC1c1nc(CCOc2ccc(F)cc2)no1 (stereo not given),inactive
20,O=C(c1cncc(Br)c1)N1CCC(Cc2nc(C3CCOCC3)no2)CC1,inactive
21,CCc1cccc2c(C(CC(=O)NCC(C)C)c3ccccc3OC)c[nH]c12 (stereo not given),inactive
22,O=C(NCc1ccc(Cl)nc1)c1c[nH]c2cccnc12,inactive
